# Myeloid diff 2 = myeloid differentiation induction; ER-HoxA9 myeloid progenitors, lysozyme-GFP differentiation, flow cytometry; calls only at 10 µM; AID 624256; 360,000 tested, 1% active;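 active = normalized GFP-positive differentiation at or above the plate's own cutoff, the solvent-only control mean plus 3 SD; inconclusive = no clear call, values can overlap the other calls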;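 note: cells exposed to compound for four days before flow analysis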
# FAS-TE inh = FAS thioesterase (human) inhibition; recombinant FAS-TE, OMFH fluorogenic substrate, fluorescence endpoint; 360,000 tested, 0.67% active; P49327; inhibition, % at 15 µM;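 active = compounds whose normalised, plate-corrected inhibition of enzyme fluorescence in the single-dose primary screen is 50% or more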;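 note: 0% = DMSO with enzyme and 100% = substrate without enzyme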
# NR3A LBD binder = modulates the human NR3A ligand-binding domain; NR3A LBD differential scanning fluorimetry, Tm shift; 0% = protein alone, 100% = glycine-bound protein; Tm shift relative to glycine control, % at 25 µM; 340,000 tested, 2.5% active; AID 1259313;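 active = melting temperature shift of at least 10% of the positive control shift, at one fixed dose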
# rCAG binder = r(CAG) repeat RNA binding | inhibition, % at 3 µM | AID 651821 | TO-PRO-1 dye displacement fluorescence | 370,000 tested, 1.3% active;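 active = inhibition above the plate cutoff, the mean of all test compounds on that plate plus 3 SD, cut at about 35% in these data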;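 note: 0% = DMSO alone and 100% = 100 µM mitoxantrone as full dye displacement; higher means more dye released from RNA so lower well fluorescence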
# MPTP block = inhibitors of mitochondrial permeability transition pore; isolated mouse mitochondria, Ca2+ swelling absorbance, 30 min; inhibition, % at 10 µM; 360,000 tested, 1.4% active;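 active = inhibition of 50% or more, scaled per plate between neutral and stimulator controls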;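 note: 0% = DMSO wells given calcium and 100% = 1 mM EGTA wells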
# rCAG binder conf = r(CAG) RNA repeat binding, confirmation; shares compounds with rCAG binder; TO-PRO-1 dye displacement fluorescence; inhibition, % at 3 µM; 4,300 tested, 70% active;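 active = inhibition above a per-plate cutoff, the mean inhibition of sample wells plus 3 SD, cut at about 35% in these data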;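 note: loss of TO-PRO-1 fluorescence as compound displaces dye from 1x1 AA loop RNA; 0% = DMSO only wells and 100% = 100 µM mitoxantrone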
# DNA CAG counter = counter-screen for rCAG RNA binders: DNA CAG dye complex inhibitors; shares compounds with rCAG binder; d(CAG) DNA oligo TO-PRO-1 dye displacement, fluorescence; inhibition, % at 3 µM; 4,300 tested, 94% active; AID 652068;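 active = inhibition above its plate's cutoff, the mean test-well inhibition plus 3 SD, cut at about 4.8% in these data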;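 note: 0% = DNA dye mix with DMSO and 100% = 100 µM mitoxantrone; hits displace the dye from DNA and so lower well fluorescence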
# * hit, by the source's call; i = inactive; u = inconclusive; x = no result shown. Rows were chosen to be rich in hits. Some 5.7% of all compounds tested hit in one or more screens of this group.
SMILES,Myeloid diff 2,FAS-TE inh,NR3A LBD binder,rCAG binder,MPTP block,rCAG binder conf,DNA CAG counter
Cc1ccc([C@H]2C(C(=O)O)=CC[C@@H](c3ccc(C(C)C)cc3)N2S(=O)(=O)c2ccc(C)cc2)cc1,i,5,-6,88*,0,81*,48*
CCCc1nc2nc(C)c(NS(=O)(=O)c3ccc(C4CCCCC4)cc3)c(=O)n2[nH]1,i,4,1,59*,2,62*,16*
COc1ccc(OCc2cc(C(=O)NC3CCOC(C)(C)C3)no2)c2ccccc12 (configuration not stated),i,11,x,10,0,x,x
Cc1onc(-c2ccccc2Cl)c1C(=O)Nc1ccc(S(=O)(=O)Nc2nccs2)cc1,i,-1,-2,41*,0,37*,13*
O=C(NC1CCN(Cc2ccccc2)CC1)c1ccccc1NS(=O)(=O)c1ccc(F)c(F)c1,i,12,-1,36*,-1,21,3
O=C1c2ccccc2C(=O)c2c(O)c(O)cc(O)c21,i,5,-9,42*,16,60*,32*
O=[N+]([O-])c1ccc(N2CCN(C(=S)Nc3ccccc3)CC2)cc1,i,-1,2,5,0,x,x
F[B-](F)(F)c1cncnc1,x,x,x,4,x,x,x
CN1CCN(c2ccc(NC(=O)c3cccs3)cc2)CC1,i,-7,-6,1,-2,x,x
Cc1ccc(CNC(=O)c2cc3c(s2)CS(=O)(=O)C3)cc1,i,-5,1,8,-1,x,x
COc1ccc(/C=C2\SC(=S)N(CCC(=O)Nc3ccccc3C(=O)O)C2=O)cc1,i,6,-16,8,2,x,x
O=C(O)c1ccc(N/N=C/C2=C(N3CCOCC3)C(=C\c3ccccc3)/CC2)cc1,i,17,-5,72*,3,75*,36*
COc1ccc(C2=CC3=C(Br)C(=O)C(C)(OC(=O)c4cccs4)C(=O)C3=CO2)cc1 (configuration not stated),i,-9,-21,49*,7,45*,21*
O=C1ON=C(c2ccccc2)/C1=C\c1ccco1,i,-4,4,26,11,x,x
Cc1ccc(S(=O)(=O)Nc2c(C(=O)O)[nH]c3ccccc23)cc1C,i,-8,0,46*,0,34,11*
CC(=O)Nc1ccc(S(=O)(=O)Nc2nc3ccccc3nc2Nc2ccc(O)c(C(=O)O)c2)cc1,i,-14,8,46*,-1,25,4
C[C@@H]1C[C@H]2[C@@H]3C[C@H](F)C4=CC(=O)C=C[C@]4(C)[C@@]3(Cl)[C@@H](O)C[C@]2(C)[C@H]1C(=O)COC(=O)C(C)(C)C,u,7,-2,3,0,x,x
O=C(Nc1ccc(S(=O)(=O)N2CCCC2)cc1)c1cnccn1,i,-3,-1,-2,-1,x,x
N#CC1=C(S)N(c2ccccc2)C(c2ccc(-c3ccc(Cl)c(Cl)c3)o2)NC1=O (configuration not stated),i,6,-2,84*,6,91*,79*
COCCN1C(=O)Cc2c1nc(N)c1c(N)nc(N3CCN(c4ccc(F)cc4)CC3)c(C#N)c21,i,5,4,38*,2,22,15*
CC(C)(C)NC(=O)C(c1cccc2ccccc12)n1c(=O)c(-c2cc3ccccc3[nH]2)nc2ccccc21 (configuration not stated),i,x,x,18,5,x,x
CC(C)=CCC[C@H](C)CC1Cc2[nH]c(=S)[nH]c(=O)c2C(c2ccc(Cl)cc2)O1 (some centres not stated),i,26,x,35*,-1,42*,16*
Cc1cc(/C=N/Nc2ccc([N+](=O)[O-])cn2)c(C)n1-c1ccc(C(=O)O)cc1,i,36,-3,42*,2,32,9.4*
O=C(O)c1cccc(-n2c(O)c(C=C3N=c4ccccc4=N3)sc2=S)c1,i,-6,-3,81*,3,64*,22*
CCC(Oc1ccc(C)cc1)C(=O)Nc1ccc(S(=O)(=O)Nc2nccs2)cc1 (configuration not stated),i,0,-8,53*,-1,33,8.8*
SMILES,Myeloid diff 2,FAS-TE inh,NR3A LBD binder,rCAG binder,MPTP block,rCAG binder conf,DNA CAG counter
Cc1ccc(-c2csc(NC(=O)CSc3nc(C)cc(=O)[nH]3)n2)cc1,x,x,-9,56*,x,54*,19*
NC(=S)NN=C1c2cc(S(=O)(=O)N3CCOCC3)ccc2-c2ccc(S(=O)(=O)N3CCOCC3)cc21,i,9,-6,35*,1,46*,20*
COc1cccc(CN2CCC2(C)C(=O)Nc2cccc(Oc3ccccc3)c2)c1F (configuration not stated),i,29,x,7,2,x,x
Cc1ccc(S(=O)(=O)N(C)C)cc1-n1c(SCC(=O)Nc2ccc(F)cc2Cl)nc2ccccc2c1=O,i,23,0,10,1,x,x
COc1ccc(C2C(C(=O)OC(C)C)=C(C)N=c3s/c(=C\c4cccs4)c(=O)n32)cc1 (configuration not stated),i,15,0,9,1,x,x
CN(C(=O)OC(C)(C)C)c1ccc(-c2nc3ccccc3s2)cc1,i,33,4,-3,2,x,x
CCC(Sc1ncccc1C(=O)O)C(=O)N1CCCC1 (configuration not stated),i,0,0,43*,-1,3,0
O=C(O)CSC(C(=O)Nc1ccc(Br)cc1)c1ccc(Cl)cc1 (configuration not stated),i,10,-33,37*,4,24,5.4*
COc1ccc(CNC(=O)CN2C(=O)NC(c3ccccc3)(c3ccccc3)C2=O)cc1OC,i,0,1,3,0,x,x
O=C(CSc1nc2ccccc2n1CCc1ccccc1)c1ccc(O)c(O)c1,i,25,3,61*,5,64*,38*
O=C(Nc1ccc(C(F)(F)F)cc1)OC1CCC12CCC(c1ccccc1)CC2 (configuration not stated),x,x,x,2,x,x,x
CN(CC(=O)Nc1ccccc1Cl)C(=O)CSc1nc2ccccc2s1,i,-4,0,3,1,x,x
ON=C1c2ccccc2-c2ccccc21,i,-17,0,1,-1,x,x
N=C1/C(=C\c2ccc(-c3cccc(C(=O)O)c3)o2)C(=O)N=C2SC=C(c3ccccc3)N12,i,9,3,86*,2,91*,70*
Cc1cccc(-c2n[nH]c(=S)n2/N=C/C=C/c2ccco2)c1,i,5,0,43*,4,26,13*
CCN(C(=O)CSc1nc2cc(C(=O)O)ccc2c(=O)n1Cc1ccccc1)c1ccccc1,i,4,-2,38*,1,53*,16*
O=C(Nc1ccc(Br)cc1C(=O)O)c1ccc2c(c1)C(=O)N(Cc1ccccc1)C2=O,i,-137,2,49*,6,87*,77*

# Compound activity as filed in PubChem.
